Potency and activity change, negative = inhibition data for 40 compounds are collected here from PubChem BioAssay (Tox21).

Records with an inconclusive call do not appear. A call without a number means that no potency is given here. Values without a mark were called inactive. Activity calls are given as the source filed them. Calls come from the whole dose curve; as a rule, active = well fitted inhibition curve with a large enough effect in the repeat runs; inconclusive = weak or mixed curves; inactive = no such curve, though single readings can be large or run the other way.
Potency is the fitted concentration of half-maximal effect.

Cytochrome P450 2D6 (Homo sapiens), sequence (P10635 whole entry, looked up): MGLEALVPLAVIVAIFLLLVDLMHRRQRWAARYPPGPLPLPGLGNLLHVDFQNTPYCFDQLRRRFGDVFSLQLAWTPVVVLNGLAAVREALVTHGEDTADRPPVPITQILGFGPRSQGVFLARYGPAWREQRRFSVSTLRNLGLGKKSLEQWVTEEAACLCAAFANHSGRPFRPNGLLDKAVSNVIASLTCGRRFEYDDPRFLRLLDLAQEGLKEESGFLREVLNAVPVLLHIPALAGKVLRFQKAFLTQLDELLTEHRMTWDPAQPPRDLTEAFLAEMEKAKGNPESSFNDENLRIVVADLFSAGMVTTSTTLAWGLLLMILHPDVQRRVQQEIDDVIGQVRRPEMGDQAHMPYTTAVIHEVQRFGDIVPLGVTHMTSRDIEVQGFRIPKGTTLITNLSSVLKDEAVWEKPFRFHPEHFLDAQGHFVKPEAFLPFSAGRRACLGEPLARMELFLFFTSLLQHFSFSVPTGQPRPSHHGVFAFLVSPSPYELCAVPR

The target of this test is Cytochrome P450 2D6 (Homo sapiens) (UniProt P10635). Kind of test: Cytochrome P450 Family 2 Subfamily D Member 6 (CYP2D6) small molecule antagonists: luciferase reporter qHTS assay (AID 1671196). Note: nearly all actives have a fitted effect of over 50% in size. The conditions noted are these: P450-Glo CYP2D6 enzyme assay, luciferin luminescence, 1 h; series mostly up to 115 µM. An excerpt:
U.S. Tox21 Program National Center for Advancing Translational Sciences [NCATS] U.S. Environmental Protection Agency [EPA] National Institutes of Environmental Health Sciences [NIEHS] National Toxicology Program [NTP] U.S. Food and Drug Administration [FDA] Tox21 Assay Overview: Cytochrome P450 (CYP) enzymes are membrane-bound hemeproteins that play a key role in metabolism of drugs and xenobiotics. Evaluation of the effect of chemicals on CYP isozymes is useful to minimize the adverse drug reactions and toxicities in drug development process. Tox21 chemicals were tested for their effect on CYP enzyme activities by using P450-Glo (TM) screening systems (Promega Corporation, Madison, WI). These systems provide a luminescent method containing proluciferin substrates and are converted to luciferin products by CYP isozymes. The luciferin products formed are detected with a luciferin detection reagent, and the amount of light produced is proportional to CYP activity. P450-Glo (TM) CYP2D6 screening system (Catalog. No. V9890) was used to detect the compounds that interfere in CYP2D6 activity.
Tox21 Assay Protocol Summary: Two ul of enzyme-substrate mix was dispensed into medium binding white/solid 1536-well plates (Greiner Bio-One North America Inc., Monroe, NC) using a BioRaptr Flying Reagent Dispenser (FRD, Beckman Coulter, Brea, CA). […] The assay plates were incubated at room temperature for 10 min. Then 2 ul of NADPH regeneration solution was added to each well of the assay plates using an FRD and incubated at room temperature for 1 h. The reaction was stopped by adding 4 ul of detection reagent using an FRD and after 20 min incubation at room temperature the luminescence signal was measured using a ViewLux plate reader (Perkin Elmer, Shelton, CT). Data were expressed as relative luminescence units.
In the case of `Clc1cccc(-c2cc(Cl)cc(Cl)c2)c1`, the Potency entry was “inactive”.
With `CN1[C@@H]2CC[C@H]1CC(OC(=O)c1c[nH]c3ccccc13)C2` (stereo not given in full), the Potency was 15.5 µM (active).
For `Cc1nc(N)nc(N)c1-c1ccc(Cl)c(Cl)c1`, the Potency was 2.19 µM (active).
For the compound `CCOc1ccc2nc(N)sc2c1`, the Potency is 39.6 µM (active).
On to `CC1(C)S[C@@H]2[C@H](NC(=O)C(C(=O)O)c3ccccc3)C(=O)N2[C@H]1C(=O)O` (stereo not given in full), for which the Potency entry was “inactive”.
Regarding `O=C(O)c1ccccc1Nc1cc(Cl)ccc1C(=O)O`, the Potency is 1.51 µM (active).
Same read-out and setting: in the case of `COc1ccccc1N1CCN(CCCNc2cc(=O)n(C)c(=O)n2C)CC1` it was 11 µM (active); in that of `NCCC(O)(P(=O)(O)O)P(=O)(O)O`, “inactive”; in that of `O=C1N(c2ccccc2)c2ccccc2C1(Cc1ccncc1)Cc1ccncc1`, 30.9 µM (active).
In the case of `c1ccc(CN(CC2=NCCN2)c2ccccc2)cc1`, the Potency is 1.38 µM (active).
Still for that read-out and setting: to `COc1cc(N)c(Cl)cc1C(=O)NC1CCN(Cc2ccccc2)CC1` belongs 0.0309 µM (active).
As to `CC(C)C1=CC2=CC[C@@H]3[C@](C)(CCC[C@@]3(C)C(=O)O)[C@H]2CC1`, the Potency result is “inactive”.
For `O=C(O)C(=O)Cc1c[nH]c2ccccc12`, the Potency is 28.3 µM (active).
Same read-out and setting: to `Nc1ccc(Oc2ccc(N)c(N)c2)cc1` belongs 5.64 µM (active).
Same read-out and setting: in the case of `C=Cc1ccccc1` it was “inactive”.
Still for that read-out and setting: to `CCCOc1ccc2c(c1)CC[C@@H]1[C@@H]2CC[C@]2(C)C(OC)CC[C@@H]12` (stereo not given in full) belongs 15.5 µM (active).
Take `C[C@@H]1CN(c2c(F)c(N)c3c(=O)c(C(=O)O)cn(C4CC4)c3c2F)C[C@H](C)N1`: the activity change, negative = inhibition was -4.41% [at 23.6 µM].
On to `CO[C@@]1(NC(=O)CSCC#N)C(=O)N2C(C(=O)O)=C(CSc3nnnn3C)CS[C@@H]21`, for which the Potency entry was “inactive”.
Same read-out and setting: in the case of `CC(C)=CCCC(C)CCOC=O` (stereo not given) it was “inactive”; in that of `CCc1cc(Cl)c(OC)c(C(=O)NC[C@@H]2CCCN2CC)c1O`, 0.617 µM (active).
For `CC(C)CCCCCCc1ccc(OCCOCCO)cc1`, the Potency entry was “inactive”.
The same measure, in the same setting: to `CCCCCCn1c(=O)c2c(ncn2C)n(C)c1=O` belongs “inactive”.
Same read-out and setting: in the case of `COC(=O)C(C)O` (stereo not given) it was “inactive”.
For `CCCCCCCOC(=O)CCC`, the Potency was 20 µM (active).
On to `CCOC(=O)COc1ccc2c(c1)CC(NCC(O)c1cccc(Cl)c1)CC2` (stereo not given), for which the Potency is 0.452 µM (active).
As to `CCOC(=O)C1CC(=O)C(=C(O)C2CC2)C(=O)C1` (stereo not given), the Potency result is “inactive”.
The same measure, in the same setting: in the case of `CCCN(CCC)C(=O)C(CCC(=O)O)NC(=O)c1ccccc1` (stereo not given) it was “inactive”; in that of `CC(C)OC(C)C`, “inactive”; in that of `CCN(O)CC`, “inactive”.
With `C[C@]12C(=O)OC(=O)[C@H]1[C@H]1C=C[C@@H]2C1`, the Potency entry is “inactive”.
With `CCCC1CCC(=O)O1` (stereo not given), the Potency result is “inactive”.
Consider `C=CCCCCCCCCO`, for which the Potency entry is “inactive”.
As for `O=C(CCCl)NCc1ccccc1`, the Potency entry was “inactive”.
On the same count and under the same terms, in the case of `CN(CCCN1c2ccccc2CCc2ccccc21)CC(=O)c1ccc(Cl)cc1` it was 7.76 µM (active); in that of `CC(C)(C)c1cccc(O)c1`, “inactive”.
Same read-out and setting: in the case of `CCCCc1ccc2nc(NC(=O)OC)[nH]c2c1` it was “inactive”; in that of `CN1CCC[C@@H]1Cc1c[nH]c2ccc(CCS(=O)(=O)c3ccccc3)cc12`, 13.8 µM (active).
Take `Cc1ccc(C)c(N)c1`: the Potency is 20 µM (active).
`CCOC(=O)C(Br)c1ccccc1` (stereo not given): the Potency result is “inactive”.
For `OCC(CBr)(CBr)CBr`, the Potency entry is “inactive”.
